These results are taken from PubChem BioAssay (EPA / NIEHS).

SMILES strings stand for the structures. Inconclusive results are not listed. Activity calls are given as the source filed them. How the source made its calls, unless noted: active means hit-call score of the fitted dose curve at least 0.9, where 1 is the maximum; inactive means score below 0.9.

The nature of experiment [1]: CCTE_Shafer_MEA_dev_active_electrodes_number: CCTE's Neural Network Formation Assay for Number of Active Electrodes, Shafer Lab (AID 2284040; active means hit-call score of the fitted dose curve at least 0.9, where 1 is the maximum;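 further: potency for loss of active electrodes versus DMSO so lower counts are hits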). In outline: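 Rat cortical primary cultures, 1.5 x 10^5 cells/well, PEI-coated MEA, laminin drop. Continuous exposure DIV 0–12; full media/compound change DIV 5, 9. Readout: electrodes with mean firing ≥5 spikes/min; AUC across days; loss vs DMSO.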

Experiment [2] in a line: CCTE_Shafer_MEA_dev_burst_rate: CCTE's Neural Network Formation Assay for Burst Rate, Shafer Lab (AID 2284042).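 Further: potency for loss of burst rate below DMSO control.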 In short, it runs like this:
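Exposure ran continuously over 12 days of network development in rat cortical cultures, with compound refreshed during full media changes on DIV 5 and 9. Single-electrode bursts per recording time, well-mean over active electrodes, trapezoidal AUC across days 5–12, fitted downward relative to DMSO.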

Experiment [3] in a line: CCTE_Shafer_MEA_dev_per_burst_interspike_interval: CCTE's Neural Network Formation Assay for Burst Interspike Interval, Shafer Lab (AID 2284044).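 Further: mean spike spacing inside bursts as AUC over recordings on days 5 7 9 12; potency for a decrease of within-burst interspike interval below DMSO level.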 In short, it runs like this:
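Primary rat cortical neurons on 48-well MEA plates, exposed from day 0 through day 12, treatment renewed at DIV 5 and 9. Within-burst interspike interval recorded days 5, 7, 9, 12, well-averaged, summarised as AUC; negative fit versus DMSO.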

Experiment [4] is described as follows: CCTE_Shafer_MEA_dev_burst_duration_mean: CCTE's Neural Network Formation Assay for Mean Burst Duration, Shafer Lab (AID 2284045).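 Further: curve fitted for loss meaning shorter burst duration than DMSO.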 In outline:
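Primary rat cortical neurons on 48-well 16-electrode MEA plates, exposed from day 0 with renewal at DIV 5 and 9; spontaneous activity recorded on days 5, 7, 9, 12. Well-mean burst duration across bursting electrodes, collapsed as trapezoidal AUC; DMSO baseline.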

Experiment [5] can be described thus: CCTE_Shafer_MEA_dev_interburst_interval_mean: CCTE's Neural Network Formation Assay for Mean Interburst Interval, Shafer Lab (AID 2284046).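 Further: well-mean interburst interval of bursting electrodes as AUC over four recording days; curve fitted for decrease in interburst interval relative to DMSO.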 In outline:
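Primary rat cortical neurons on PEI-coated 48-well MEA plates (laminin added with cells at plating) (16 electrodes/well), exposed from plating day 0 with renewal at DIV 5 and 9. Mean inter-burst interval averaged over bursting electrodes, AUC across days 5, 7, 9, 12; DMSO baseline.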

Experiment [6] can be described thus: CCTE_Shafer_MEA_dev_inter_network_spike_interval_mean: CCTE's Neural Network Formation Assay for Mean Inter-network Spike Interval, Shafer Lab (AID 2284047).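 Further: potency for a decrease in mean inter-network spike interval below DMSO.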 In short, it runs like this: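 Mean time between consecutive network-spike peaks, recorded extracellularly (adaptive spike detection) on DIV 5, 7, 9 and 12, summarized as trapezoidal AUC. Rat cortical cultures on MEAs dosed continuously days 0–12, re-dosed at feeds; loss-of-signal fit relative to DMSO.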

Experiment [7] can be described thus: CCTE_Shafer_MEA_dev_network_spike_number: CCTE's Neural Network Formation Assay for Number of Network Spikes, Shafer Lab (AID 2284048).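 Further: synchronized bursts across electrodes counted on days 5 7 9 12 and integrated as AUC; fit as a loss of signal meaning fewer network spikes than DMSO.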 In outline: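 Primary rat cortical neurons on PEI/laminin 48-well MEA plates, dosed from plating day 0 for 12 days, renewed at DIV 5 and 9. Network spike counts recorded DIV 5, 7, 9, 12, collapsed as trapezoidal AUC; DMSO baseline.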

The nature of experiment [8]: CCTE_Shafer_MEA_dev_spike_duration_mean: CCTE's Neural Network Formation Assay for Mean Spike Duration, Shafer Lab (AID 2284051).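 Further: mean network spike duration pooled as area under curve over DIV 5 to 12 recordings; potency for a decrease in mean network spike duration versus DMSO.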 In short, it runs like this:
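Spontaneous activity was recorded on days 5, 7, 9 and 12 from rat cortical cultures grown on microelectrode arrays and dosed continuously from day 0, with media and compound renewed after the DIV 5 and 9 recordings. Network-spike duration was collapsed by area under the curve.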

Experiment [9] in a line: CCTE_Shafer_MEA_dev_network_spike_duration_std: CCTE's Neural Network Formation Assay for Standard Deviation of Network Spike Duration, Shafer Lab (AID 2284052).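 Further: hits are decreases in network spike duration SD versus DMSO vehicle.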 In outline: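 Network spike duration variability was collapsed across recordings on days 5, 7, 9 and 12 by trapezoidal area-under-curve and fitted downward against DMSO. Cultures were rat cortical neurons on PEI-coated MEA plates, dosed continuously from plating, refed with compound DIV 5/9.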

Experiment [10] is described as follows: CCTE_Shafer_MEA_dev_per_network_spike_spike_number_mean: CCTE's Neural Network Formation Assay for Mean Number of Spikes in a Network Spike, Shafer Lab (AID 2284053).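 Further: fitted as decrease in spikes per network spike relative to DMSO.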 In outline: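 Mean spike count within each network spike, taken in a 0.05 s window at its peak, was recorded on days 5, 7, 9 and 12 and integrated as trapezoidal area under the curve. Rat cortical cultures on MEA plates received continuous compound from day 0, refreshed at medium changes on DIV 5 and 9.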

The nature of experiment [11]: CCTE_Shafer_MEA_dev_per_network_spike_spike_percent: CCTE's Neural Network Formation Assay for Percent of Spikes in a Network Spike, Shafer Lab (AID 2284054). In outline:
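Rat primary cortical neurons were grown on 48-well MEA plates (16 electrodes/well), exposed from plating day 0 through day 12, with treatment renewed on DIV 5 and 9. Percent of spikes within 0.05 s network-spike peaks was measured, summarised as AUC across days 5, 7, 9, 12.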

Experiment [12] can be described thus: CCTE_Shafer_MEA_dev_LDH: CCTE's Lactate Dehydrogenase Assay for Cytotoxicity in the Neural Network Formation Assay, Shafer Lab (AID 2284068; active means hit-call score of the fitted dose curve at least 0.9, where 1 is the maximum;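 further: exposure for twelve days from plating with re-dosing on DIV 5 and 9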). In outline:
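Primary rat cortical neurons were cultured on PEI-coated MEA plates and exposed from plating through day 12, with compound renewed at medium changes on DIV 5 and 9. LDH activity was read spectrophotometrically; loss of signal versus DMSO indicates reduced viability.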

A short description of experiment [13]: CCTE_Shafer_MEA_acute_AB: CCTE's Alamar Blue Assay for Cytotoxicity in the Neural Acute Assay, Shafer Lab (AID 2284069; active means hit-call score of the fitted dose curve at least 0.9, where 1 is the maximum;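 further: active compounds lower the viability signal compared with DMSO wells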). In short, it runs like this:
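Resazurin reduction (CellTiter Blue, 1:6 in fresh medium) read at ex 544/em 590 nm marks viability loss relative to DMSO. Cells: primary rat cortical neuron networks on microelectrode arrays, treated after baseline recording at 13 or 15 days in vitro.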

A short description of experiment [14]: UKN5_HCS_SBAD2_neurite_outgrowth: University of Konstanz (UKN) Leist Lab Neurite Outgrowth Assay in human iPSC-derived immature Dorsal Root Ganglia Neurons (UKN5) (AID 2284070). To be noted: actives raise or lower the signal. In short, it runs like this:
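SBAD2 neurons, 24 h compound treatment, calcein-AM neurite area via HCS imaging; DMSO baseline, gain or loss of signal.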

Experiment [15] is described as follows: CCTE_Shafer_MEA_dev_AB: CCTE's Alamar Blue Assay for Cytotoxicity in the Neural Network Formation Assay, Shafer Lab (AID 2284083; active means hit-call score of the fitted dose curve at least 0.9, where 1 is the maximum;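 further: resazurin reduction fluorescence as viability of cultured neurons; twelve days of exposure from plating with re-dosing on DIV 5 and 9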). In short, it runs like this: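 Resazurin fluorescence, relative to DMSO, gauges viability after twelve days of exposure that began at plating of rat cortical neurons (1.5 x 10^5 cells/well, 48-well MEA); treatment renewed with full medium exchange on DIV 5 and 9.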
(The colour change of resazurin is a common sign of viable cells or microbes.)

Experiment [16] can be described thus: CCTE_Shafer_MEA_acute_LDH: CCTE's Lactate Dehydrogenase Assay for Cytotoxicity in the Neural Acute Assay, Shafer Lab (AID 2284086; active means hit-call score of the fitted dose curve at least 0.9, where 1 is the maximum;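 further: active means LDH release rises above DMSO vehicle level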). In outline:
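Released lactate dehydrogenase, read at 490 nm, indicated cytotoxicity after acute 40-min compound treatment of rat cortical neuron networks grown on 48-well MEA plates.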

Experiment [17] in a line: CCTE_Shafer_MEA_dev_mutual_information_norm: CCTE's Neural Network Formation Assay for Mutual Information Normalization, Shafer Lab (AID 2284091).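 Further: mutual information between electrodes summarised as area under curve across four recording days; potency is for a decrease in mutual information relative to DMSO.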 In short, it runs like this: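 Primary rat cortical neurons on PEI-coated 48-well MEA plates, 1.5 x 10^5 cells/well, exposed from day 0 through day 12 with re-dosing at DIV 5 and 9. Mutual information between electrodes recorded days 5, 7, 9, 12; trapezoidal AUC, loss-of-signal fit versus DMSO.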

The nature of experiment [18]: CCTE_Shafer_MEA_dev_correlation_coefficient_mean: CCTE's Neural Network Formation Assay for Mean Correlation Coefficient, Shafer Lab (AID 2284093).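 Further: well mean pairwise spike train correlation integrated as AUC over recording days 5 to 12; potency fitted for loss of correlation relative to DMSO vehicle wells.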 In short, it runs like this: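 Primary rat cortical neurons on PEI-coated 48-well MEA plates (16 electrodes/well) were exposed from plating day 0 through DIV12, with compound renewed at DIV5 and 9. Pairwise spike correlations were averaged per well; trapezoidal AUC across DIV5, 7, 9, 12.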

The nature of experiment [19]: UKN2_HCS_IMR90_neural_migration: University of Konstanz (UKN) Leist Lab Neural Crest Cell Migration Assay in human induced IMR90 Pluripotent Stem Cells (UKN2) (AID 2284204). To be noted: actives raise or lower the signal. In outline: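 iPSC-derived IMR90 neural crest cells seeded around stoppers on PLO/laminin/fibronectin; migration started in N2-S medium with EGF/FGF, compounds added after 24 h for 24 h. Migration into cell-free area imaged after calcein-AM/Hoechst staining; bidirectional fit versus DMSO.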

Experiment [20] is described as follows: IUF_NPC1b_proliferation_BrdU_72hr: Leibniz Research Institute for Environmental Medicine (IUF) 72-hour Neural Progenitor Cell Bromodeoxyuridine (BrdU) Proliferation Assay (NPC1b) (AID 2284207). In short, it runs like this:
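BrdU luminescence ELISA quantified DNA synthesis over the last 16 h of a 72 h exposure, fitted against DMSO. Primary hNPC spheres from gestational week 16-19 cortex grown with EGF/FGF at 37C, pH 7.2-7.6.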

A short description of experiment [21]: IUF_NPC1a_proliferation_area_72hr: Leibniz Research Institute for Environmental Medicine (IUF) 72-hour Neural Progenitor Cell Proliferation Area Assay (NPC1a) (AID 2284208). In outline: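 Single 0.25–0.35 mm human fetal neural progenitor spheres in proliferation medium with EGF and FGF, exposed 72 h from plating without renewal at 37C, pH 7.2-7.6. Sphere area growth measured by automated phase-contrast imaging, relative to DMSO.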

Experiment [22] is described as follows: CCTE_Mundy_HCI_Cortical_Synap_Neur_Matur_NeuriteSpotCountPerNeuriteLength: CCTE's Synaptogenesis and Neurite Maturation Assay in rat cortical cells for Neurite Spot Count per Neurite Length, Mundy Lab (AID 2284210). In outline: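 Rat primary cortical cultures, AraC added at DIV 5 to suppress glia; chemical exposure from DIV 7 to DIV 12. Fixed cells stained for MAP2 and synaptophysin plus Hoechst; synaptophysin puncta per neurite length quantified by high-content imaging, relative to DMSO.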

Experiment [23] can be described thus: CCTE_Mundy_HCI_Cortical_NOG_NeuriteCount: CCTE's Neurite Outgrowth Assay in rat cortical cells for Neurite Count, Mundy Lab (AID 2284212).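 Further: cells fixed about two days after chemical exposure began.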 In short, it runs like this:
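Neurite number per cell from high-content imaging of betaIII-tubulin immunostaining, with Hoechst nuclear counterstain.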

The term AC50 denotes the concentration at which the activity in the assay is half-maximal.

Take `[Cd+2].[Cl-].[Cl-]`: the AC50 in [1] is 315 nM (active); in [2], 461 nM (active); in [3], 630 nM (active); in experiment [4], 387 nM (active); in experiment [5], 460 nM (active); in experiment [6], 14 nM (active). In addition, the AC50 in experiment [7] is 299 nM (active); in [8], 119 nM (active); in [9] it was 23.9 nM (active); in [10], 260 nM (active); in experiment [11], 585 nM (active); in experiment [12], 1.51 µM (active). Further, the AC50 in [14] was 50 µM (active); in [15], 1.21 µM (active); in experiment [17], 178 nM (active); in experiment [18], 609 nM (active); in experiment [19], 880 nM (active); in [20] it was 6.45 µM (active). Also, the AC50 in [23] was 13.1 µM (active). In addition, the result in experiment [13], in experiment [16], in experiment [21] and in experiment [22] was inactive.
